Bioassay records as filed in PubChem BioAssay.
Dicer inh – inhibitors of human Dicer processing of pre-microRNA | cat-ELCCA pre-miR-21 Dicer processing, chemiluminescence; stronger effect = higher value | z-score at 25 µM | actives 6% (n = 47,000); in the data active means z-score above about 3, passing the limit was not always enough;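 further: higher signal means more uncleaved substrate so more Dicer inhibition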
Target sequence (Q9UPY3 whole entry, looked up): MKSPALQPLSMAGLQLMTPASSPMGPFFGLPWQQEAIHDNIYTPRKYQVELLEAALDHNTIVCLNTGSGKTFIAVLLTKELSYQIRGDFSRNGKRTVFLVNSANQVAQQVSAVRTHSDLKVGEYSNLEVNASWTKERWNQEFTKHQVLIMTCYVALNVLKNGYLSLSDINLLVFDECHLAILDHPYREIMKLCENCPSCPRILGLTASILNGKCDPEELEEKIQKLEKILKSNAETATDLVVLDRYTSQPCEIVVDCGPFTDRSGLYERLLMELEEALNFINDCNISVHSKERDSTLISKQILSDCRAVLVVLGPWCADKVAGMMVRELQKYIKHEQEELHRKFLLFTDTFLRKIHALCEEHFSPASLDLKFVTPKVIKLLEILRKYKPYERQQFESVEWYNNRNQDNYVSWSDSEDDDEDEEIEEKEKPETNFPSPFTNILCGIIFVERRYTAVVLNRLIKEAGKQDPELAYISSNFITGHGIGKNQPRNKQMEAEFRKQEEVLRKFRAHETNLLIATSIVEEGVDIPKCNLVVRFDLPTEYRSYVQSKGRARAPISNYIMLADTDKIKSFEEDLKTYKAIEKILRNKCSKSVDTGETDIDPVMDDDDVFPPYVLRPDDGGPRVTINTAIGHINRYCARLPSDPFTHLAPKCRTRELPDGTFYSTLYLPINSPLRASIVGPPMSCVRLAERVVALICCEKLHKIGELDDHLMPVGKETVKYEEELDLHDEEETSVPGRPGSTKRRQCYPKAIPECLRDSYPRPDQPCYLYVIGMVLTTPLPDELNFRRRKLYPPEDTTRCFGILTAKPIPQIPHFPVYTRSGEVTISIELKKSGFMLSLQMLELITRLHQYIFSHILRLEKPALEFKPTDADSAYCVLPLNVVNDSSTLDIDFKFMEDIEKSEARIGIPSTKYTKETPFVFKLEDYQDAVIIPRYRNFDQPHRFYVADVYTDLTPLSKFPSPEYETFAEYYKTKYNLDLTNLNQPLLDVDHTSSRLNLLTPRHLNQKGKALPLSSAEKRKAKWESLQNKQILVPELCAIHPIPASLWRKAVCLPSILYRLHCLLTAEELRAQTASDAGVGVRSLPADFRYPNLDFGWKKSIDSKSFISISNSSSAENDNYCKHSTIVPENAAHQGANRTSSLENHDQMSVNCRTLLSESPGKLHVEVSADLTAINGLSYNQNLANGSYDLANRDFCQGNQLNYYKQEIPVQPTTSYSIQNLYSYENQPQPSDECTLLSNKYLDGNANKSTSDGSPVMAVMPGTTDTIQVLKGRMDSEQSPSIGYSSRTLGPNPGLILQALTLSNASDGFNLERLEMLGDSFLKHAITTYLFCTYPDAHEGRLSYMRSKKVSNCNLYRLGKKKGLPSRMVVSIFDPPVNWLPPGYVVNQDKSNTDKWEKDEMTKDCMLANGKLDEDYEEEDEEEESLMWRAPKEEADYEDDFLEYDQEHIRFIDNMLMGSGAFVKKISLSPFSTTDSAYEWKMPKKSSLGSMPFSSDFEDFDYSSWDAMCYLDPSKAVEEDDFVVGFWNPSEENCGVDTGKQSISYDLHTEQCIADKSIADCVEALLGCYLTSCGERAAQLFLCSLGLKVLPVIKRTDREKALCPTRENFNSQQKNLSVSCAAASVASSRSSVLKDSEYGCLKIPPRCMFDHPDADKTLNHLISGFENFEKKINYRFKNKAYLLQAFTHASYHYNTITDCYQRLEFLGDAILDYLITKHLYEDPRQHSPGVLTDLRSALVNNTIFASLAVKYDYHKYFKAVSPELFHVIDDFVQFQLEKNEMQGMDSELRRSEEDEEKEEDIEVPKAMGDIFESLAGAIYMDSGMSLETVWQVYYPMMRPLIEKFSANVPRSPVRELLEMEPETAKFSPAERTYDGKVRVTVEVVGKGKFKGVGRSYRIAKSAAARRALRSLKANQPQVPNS
Large screens that a line does not name were inactive. Shown is part of a subset that was picked to be rich in hits.

Cc1ccnc(NS(=O)(=O)c2ccccc2)c1	none
Cc1cc2nc(-c3ccc(N)cc3)oc2cc1C	none
CCN(c1cccc2ccccc12)S(=O)(=O)c1ccc2c(c1)OCC2	none
O=C(O)c1ccc(S(=O)(=O)Nc2ccc3oc4c(c3c2)C(=O)CCC4)cc1	none
Cc1ccc(C)c(C(=O)/C=C/C(=O)O)c1	none
CCCOc1ccc(C(Nc2ccccn2)c2ccc3cccnc3c2O)cc1 (configuration not stated)	none
CCOC(=O)C1CN(C2CCCCC2)C(=O)C1=O (configuration not stated)	Dicer inh 5.1
C/S(=N\S(=O)(=O)c1ccccc1)c1ncc(Cl)cc1C(F)(F)F (configuration not stated)	none
CC1=C(C(=O)OCc2ccccc2)C(c2ccc(C)o2)C2=C(CC(C)(C)CC2=O)N1 (configuration not stated)	none
CC1CC2(CC(C)(c3csc(Nc4ccccc4)n3)OC2=O)C(=O)O1 (configuration not stated)	Dicer inh 4.91
O=C1CC(c2ccccc2Cl)Cc2nc(N3CCc4ccccc4C3)ncc21 (configuration not stated)	none
OCc1nc2ccccc2n1Cc1ccccc1Cl	none
NC(=O)CSc1nc(SCC(N)=O)c2c3c(sc2n1)CCC3	none
Cc1ccc(/C=C/c2onc(C)c2[N+](=O)[O-])o1	none
CSC(N)=Nc1ccc(Cl)c(Cl)c1	none
c1ccc(COc2ccccc2OCc2ccccc2)cc1	none
NC(=O)C1CCN(C(=O)CSc2ncccn2)CC1	Dicer inh 3.6
CC(C)CCSc1nnc2[nH]c(=O)cc(N)n12	Dicer inh 3.36
CCC(C)OC(=O)COc1ccc2c(=O)c(Oc3cc(C)ccc3C)coc2c1 (configuration not stated)	none
CNC(=O)n1cc(Br)c(/C(N)=N\OCc2ccccc2)n1	none
Cc1cc(NS(=O)(=O)c2ccc(Nc3nc(-c4c(C)nc5ccccn45)cs3)cc2)no1	Dicer inh 3.48
Cc1ccc(-c2cc(NC3=CC(=O)CC(C)(C)C3)n[nH]2)cc1	Dicer inh 3.7
CCOC(=O)c1c(N)sc2c1CCC2	none
COc1cc(-c2ccc(Cl)cc2)[nH]n1	none
COc1ccc2cc(CCC(C)=O)ccc2c1	none
Cc1nnc2c3c(-c4ccccc4)csc3ncn12	none
Cc1c(Br)sc2ccc(Cl)cc12	none
O=C(Nc1ccccc1)N1c2ccccc2CCc2ccccc21	none
Cn1c(SCc2nc(-c3ccccc3)no2)nnc1-c1ccco1	none
CN1C(=O)c2cccc3cccc(c23)C1=O	none
COC(=O)c1ccc(C2C(C(=O)OCc3ccc(OC)cc3)=C(C)NC3=C2C(=O)CC(C)(C)C3)cc1 (configuration not stated)	none
COc1ccc(N2C(=O)C3CC=C(Cl)CC3C2=O)cc1 (configuration not stated)	none
CCCS(=O)(=O)c1csc(C(=O)OC)c1NNC(=O)C(C)C	none
CC1(C)Cc2cccc(C(=O)NCC3COc4ccccc4O3)c2O1 (configuration not stated)	none
Oc1ccc(N2Cc3ccccc3C2)cc1	none
COc1cc(/C=N/NC(=S)N/N=C/c2ccc(O)c(OC)c2)ccc1O	Dicer inh 3.93
Cc1ccc(C2CC(=O)C3=C(C2)Nc2ccccc2NC3c2ccncc2)cc1 (configuration not stated)	none
O=S1(=O)CC2=C(SCC/C2=N\Nc2c(Cl)cc(Cl)cc2Cl)c2cc(Cl)ccc21	none
Cn1c(=O)n(C)c2cc(S(=O)(=O)Nc3ccccc3O)ccc21	none
CC(C)OC(=O)C1C(=O)CC(C)(O)C(C(=O)OC(C)C)C1c1ccc(Cl)cc1 (configuration not stated)	none
CC1CCN(c2nc3ccccc3nc2SCC(=O)NC2CC2)CC1	Dicer inh 3.1
COC(=O)CCCN1C(=O)c2cccc3cccc(c23)C1=O	Dicer inh 3.6
Cc1cc(C)nc(NS(=O)(=O)c2ccc(Nc3nc(-c4c(C)nc5ncccn45)cs3)cc2)n1	none
COC(=O)c1ccccc1OCC(O)Cn1c[n+](C)c2cc(C)c(C)cc21 (configuration not stated)	none
Cc1cccc(Oc2coc3cc(OC(=O)c4cccnc4)ccc3c2=O)c1	none
O=c1sc2ccccc2c(NCc2ccccc2)c1[N+](=O)[O-]	Dicer inh 4.4
O=C(O)c1cc2cc(OCc3ccccc3)ccc2[nH]1	none
CCOc1ccc2c(C)[nH]c(=O)cc2c1	none
N#Cc1c(NC(=O)CSc2ccc(Cl)cc2)sc2c1CCC2	none
Cc1cc(C)c2c(N)c(C(N)=O)sc2n1	none
COc1ccc(Nc2nc(-c3sc(C)nc3C)cs2)cc1	none
CCN(C(=O)c1ccccc1)c1cccc2ccccc12	none
Cc1ccc(S(=O)(=O)Nc2cc(S(=O)(=O)c3ccc(C)cc3)c(O)c3cccnc23)cc1	none
COc1ccc(-c2nnc(SCC(=O)c3ccc4c(c3)OCCO4)o2)cc1OC	none
O=S(=O)(c1ccc(-c2nc3ccccc3s2)cc1)N1CCc2ccccc21	none
Cc1[nH]nc2c1C(c1ccc(-c3ccccc3)cc1)C(C#N)=C(N)O2 (configuration not stated)	none
Cc1nc2cc(NCc3ccco3)ccc2n1C	none
COc1ccc(-c2cn3c4ccccc4nc3n2CCCN2CCOCC2)cc1	Dicer inh 3.6
O=c1ccc(-c2nc3ccccc3[nH]2)n[nH]1	none
COc1ccc(C2C3=C(CC(C)(C)CC3=O)N=C3c4ccccc4C(=O)C32)cc1OC (configuration not stated)	none
COc1ccccc1C1OC(=O)CC1C(=O)O (configuration not stated)	none
O=C1CC(c2cccc(Cl)c2)Cc2nc(NCc3ccco3)ncc21 (configuration not stated)	none
OCCCc1nc2ccccc2n1CCCOc1ccc(Cl)cc1	none
O=C1c2cccc3cccc(c23)C(=O)C1c1ccccc1	none
COc1cc(C(F)(F)F)c(C(=O)NCc2cc(Cl)ccc2Cl)cn1	none
COc1cccc(-c2nnc(SCc3cccc(Cl)c3)o2)c1	none
COc1ccc(C2CC(=O)C3=C(C2)Nc2ccccc2NC3c2ccc(OC)cc2)cc1 (configuration not stated)	Dicer inh 4.5
O=C(Nc1cc(C(F)(F)F)ccc1Cl)C(=S)N1CCOCC1	none
Cc1cccc(NC(=S)N(CCC#N)C2CCCCC2)c1	none
COc1ccc(S(=O)(=O)N(C(=O)c2ccncc2)c2cc3sc(=O)oc3c3ccccc23)cc1	none
CCOC(=O)c1sc(=S)n(-c2ccc(Cl)cc2)c1C	none
C#Cc1cccc(NCN2C(=O)c3ccccc3C2=O)c1	Dicer inh 3.1
CN(C1=NS(=O)(=O)c2ccccc21)c1ccc(O)cc1	none
COc1cccc(C2CC(=O)NC(SCc3ccccc3)=C2C#N)c1 (configuration not stated)	none
O=C(Nc1nc2ccsc2c(=O)s1)c1ccco1	none
Cc1ccc(-c2c3c(=O)n(C)c(=O)n(C)c3cn2-c2ccc(N)cc2)cc1	none
COc1ccc(O)c(C(=O)C2c3ccccc3C(=O)N2c2ccc(C)cc2)c1 (configuration not stated)	Dicer inh 7.95
CCOC(=O)C1=C(CC)NC2=C(C(=O)CCC2)C1c1ccc(Br)cc1 (configuration not stated)	none
COc1ccc(OC)c(C(=O)c2oc3ccc(OC)cc3c2N)c1	none
Nc1ccc2oc(-c3cccc(Cl)c3)nc2c1	none
O=C(O)c1nc(-c2ccccc2)n(-c2ccccc2)n1	Dicer inh 5.4
CN1CCN(C2Cc3ccccc3Sc3ccc(Cl)cc32)CC1 (configuration not stated)	none
